Most compounds without a hit are left out; they make up all but 10% or so of the library.
3T3 cytotox: kills NIH 3T3 cells | NIH 3T3 viability, CellTiter-Glo ATP luminescence, 48-72 h | Potency, µM (highest dose often 96.7 µM), usual class: inhibitors | 94,000 compounds, 4.3% hits | AID 1345082; further: nearly all actives have a fitted effect of over 55% in size
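Luminescent ATP readout (CellTiter-Glo, 10 min RT) after 48 or 72 hr compound exposure of NIH 3T3 cells seeded at 400 cells/well in 1536-well format; quantitative HTS.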
FLuc inh: blocks purified firefly luciferase enzyme activity. 76,000 compounds, 2.5% hits. AID 1347043. purified P. pyralis luciferase, luminescence, biochemical. P08659. Potency, µM (titrated, usually from 115 µM), hits mostly inhibitors; further: nearly all actives have a fitted effect of over 65% in size
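Luminescence read by CCD imaging after purified firefly luciferase (10nM final) was added to substrate buffer holding 10uM D-luciferin and 10uM ATP, pH 7.5, pre-dosed with compound.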
GPT2 inhibitor: blocks human glutamate pyruvate transaminase 2. Recombinant GPT2, coupled pyruvate oxidase/HRP Amplex Red fluorescence. 100,000 compounds, 0.25% hits. Potency, µM (top dose mostly 57.7 µM), usual class: inhibitors. Q8TD30. AID 1671188; further: nearly all actives have a fitted effect of over 60% in size
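Fluorescence read-out: pyruvate from GPT2 turnover coupled to pyruvate oxidase, HRP and Amplex Red (0.2mM ThPP, 0.2U/mL PO and HRP, 50uM Amplex final). Substrates 250uM a-KG, 2mM L-alanine; enzyme 10ng/uL; 30 min RT.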
HEK cytotox: kills HEK 293 cells | HEK 293 viability, ATP luminescence (CellTiter-Glo), 48-72 h | Potency, µM (highest dose often 115 µM), most hits filed as inhibitors | 94,000 compounds, 6.6% hits | AID 1345083; further: nearly all actives have a fitted effect of over 60% in size
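Viability of HEK 293 cells, plated at 250 cells/well, was judged by cellular ATP after compound treatment for 48 or 72 hr. Luminescence was imaged 10 min after CellTiter-Glo addition at room temperature.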
NPR1 antag: blocks ANP-stimulated signaling of human Npr1 receptor | HEK293 hNpr1 GloSensor cGMP, ANP-stimulated luminescence | Potency, µM (top dose mostly 46.3 µM), usual class: inhibitors | 76,000 compounds, 1.6% hits | AID 1347048; calls by dose curve; further: nearly all actives have a fitted effect of over 60% in size
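Compound pre-incubated 30 min at room temperature on GloSensor-loaded HEK293 cells stably carrying hNpr1 and the pGS-40F cGMP biosensor. Stimulation uses hNppA at 0.1 nM final; luminescence is taken at baseline and 20 min post-agonist.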
A number is an active result; i = inactive; ? = inconclusive; nt = not tested or not shown; ! = not active in a repeat. Unless noted, the call rests on the fitted dose curve; in most records, active means well fitted curve in the direction sought with a large enough effect; inconclusive means small, poorly fitted or top-dose-only effect, or another doubt; inactive means no such curve, though single readings can be large; an effect the other way counts as inactive or inconclusive.

SMILES	3T3 cytotox	FLuc inh	GPT2 inhibitor	HEK cytotox	NPR1 antag
CC1=C[C@@H](CN2CCN(CCO)CC2)[C@H](C(C)C)C[C@H]1Cc1nnc(-c2ccc([N+](=O)[O-])cc2)o1	?	i	i	?	i
COc1ncccc1CN1CC[C@@H]2OCC(=O)N(Cc3ccccc3)[C@H]2CC1	100µM	i	i	112µM	i
Cc1c(-c2ccccc2)[nH]c2c(CNC(=O)c3ccc(=O)n(C)n3)cc(Cl)cc12	?	?	i	28.2µM	11.2µM
Cc1cnc(C(=O)N2C[C@@H](Oc3cccnc3)C[C@H]2C(=O)N2CCOCC2)cn1	i	i	i	i	i
COC(=O)C1=C(C)N=C2SC=C(CC(=O)N(C)Cc3ccco3)N2C1c1ccc(Cl)cc1 (centres undefined)	i	i	i	?	i
O=C(CCC1CCN(C(=O)c2ccccc2)CC1)N1CCC(Cc2ccccc2)CC1	?	i	i	?	i
O=C(NCCCc1ccccc1)c1cc(-c2cccs2)c2cccn2n1	?	nt	i	?	nt
O=C1N(c2ccccc2)c2ccccc2C12CCN(Cc1ccc(C(F)(F)F)cc1)C2 (centres undefined)	?	nt	i	50µM	nt
CCc1ccccc1NC(=O)[C@H]1CCC[C@H]1NC(=O)c1ccc(OC)nc1	i	i	i	i	i
CCN1CCN(C(=O)c2cc(-c3cccc(C(F)(F)F)c3)nc3c2cnn3C)CC1	32µM	nt	i	?	nt
CCc1ccc(CNC(=O)C2CCN(C(=O)c3ncn4c3COC(c3ccccc3)C4)CC2)cc1 (centres undefined)	i	35.5µM	i	i	i
Cc1cccc(CC(=O)N2CCCCCC2c2nnc(-c3ccccc3)o2)c1 (centres undefined)	?	i	i	79.4µM	i
COc1ccc(C(=O)N2CCCC(C(=O)N3CCC(c4ccccc4)CC3)C2)cc1 (centres undefined)	i	nt	i	?	nt
COc1cc(OC)cc(C(=O)N2CCC(c3n[nH]c(=O)n3-c3ccc(C)cc3)CC2)c1	25µM	i	i	i	i
COc1ccc(C(=O)NC2CCN(c3cc(-c4ccc(Cl)cc4)[nH]n3)C2)cc1 (centres undefined)	?	i	?	?	i
COC1CN(c2cccc(F)c2)C12CCN(C(=O)NC1CCCCC1)CC2 (centres undefined)	?	i	i	45µM	i
COc1ccccc1-c1ccc(CN2CCCCC2C(=O)NCc2cccc(F)c2)cc1 (centres undefined)	?	nt	nt	32µM!	nt
COc1cccc(-c2cc(C(=O)NCC3CCCCC3)c3cnn(C)c3n2)c1	?	nt	nt	40µM	nt
Cc1ccc(Nc2ccnc(N3CCC(NC(=O)Nc4ccccc4)CC3)n2)cc1	?	nt	i	?	nt
O=C1CC(c2ccccc2)N(C(=O)C2CC2)CCCN(C(=O)CC2CCCCC2)CCN1 (centres undefined)	i	i	i	i	i
COc1cccc(-c2cccc(C(=O)N3CCN(C(=O)Nc4ccc(Cl)cc4)CC3)c2)c1	?	nt	i	89µM	nt
CC(C)c1noc(-c2cccn3c(CNC(=O)C4CCCCC4)nnc23)n1	i	i	i	i	i
O=C(NC1CCN(c2nccc(Nc3ccccc3Cl)n2)CC1)c1ccc(Cl)cc1	?	nt	i	?	nt
CCCN1C(=O)CCc2cc(NC(=O)c3ccc(C)s3)ccc21	?	?	i	35µM	i
O=C(CCc1ccnc(N2CCCC2)c1)N1CCN(c2cccc(Cl)c2)CC1	?	i	i	32µM	i
SMILES	3T3 cytotox	FLuc inh	GPT2 inhibitor	HEK cytotox	NPR1 antag
COCCN1Cc2ccc(NCc3ccccc3)nc2C(C)(C(=O)Nc2cccnc2)C1 (centres undefined)	?	i	i	?	i
Cc1cc(S(=O)(=O)N2CCC(c3noc(COc4ccc(F)cc4)n3)CC2)ccc1F	35µM	i	i	25µM	?
c1cn(C2CCSC2)c(-c2cc3n(n2)CCNC3)n1 (centres undefined)	i	i	?	i	i
COc1ccc(OC)c(CN2CCc3ncc(C(=O)Nc4ccccc4)n3CC2)c1	?	i	i	112µM	i
Cc1cccc(NC(=O)N2CCc3c(c4ccccc4n3C)C2)c1C	?	i	i	?	i
COC(=O)[C@@H]1Cc2c([nH]c3ccccc23)[C@H]2C[C@H](NCc3cccs3)C[C@@H](c3ccccc3)N21	25µM	i	i	?	i
FC(F)(F)c1cccc(C2=NOC3(CCCN(Cc4cccc5ccccc45)C3)C2)c1 (centres undefined)	?	i	i	?	i
Cc1ccc(NC(=O)c2ccc3c(c2)N(C)C2CCCN2C3=O)cc1 (centres undefined)	i	22µM	i	i	i
COc1ccc(C(=O)N2CCCCCCNC(=O)CC2)cc1F	i	i	i	i	i
CCNC(=O)CC1=CSC2=NC(C)=C(C(=O)OCC)C(c3cccc([N+](=O)[O-])c3)N12 (centres undefined)	i	i	i	i	i
c1ccc(C2CCN(c3ccc4nnc(-c5ccccn5)n4n3)CC2)cc1	31.6µM	i	i	63.1µM	i
CC(=O)Nc1ncc(C(=O)N2CC[C@](C)(O)[C@@H](O)C2)s1	i	i	?	i	i
CC1CCN(C(=O)[C@@H](C)C2CC[C@@]3(C)CC[C@H](NC(=O)Nc4cccc(F)c4)[C@@H](C)[C@@H]3[C@H]2O)CC1 (some centres undefined)	i	i	i	i	i
COc1cccc(C(=O)N2CCC(n3cc(-c4nc(C5CC5)no4)nn3)C2)c1 (centres undefined)	i	i	i	i	i
Cc1ccc(Nc2ccnc(N3CCCN(C(=O)NC4CCCC4)C3)n2)cc1	25µM	nt	i	16µM	nt
O=c1c2nc(Nc3cccc(F)c3)ccc2ncn1-c1ccccc1	nt	nt	i	nt	nt
O=C(NC1CCCN(c2cc(-c3ccccc3)[nH]n2)C1)c1ccncc1 (centres undefined)	i	?	i	i	i
COc1ccc(C(=O)NC2CCN(c3cc(-c4ccc(Cl)cc4)[nH]n3)C2)c(OC)c1 (centres undefined)	35µM	i	?	45µM	i
COc1ccc(-c2cc(N3CCCC(NC(=O)Cc4cccc(F)c4)C3)n[nH]2)cc1 (centres undefined)	?	i	i	?	i
COc1ccc(OCC2CC3(CCCCC3)CN2C(=O)Cc2cccc(F)c2)cc1 (centres undefined)	40µM	nt	i	40µM	nt
CCCCN(Cc1ccccc1)Cc1nc(-c2ccc(C(=O)OC)cc2)no1	i	8.9µM	i	i	i

Compound activity as filed in PubChem BioAssay.
